In general, inhibition refers to the drop in the measured response relative to a control, in per cent.

Among the data in PubChem BioAssay AID2521 (Sanford-Burnham Center for Chemical Genomics, 2010) are inhibition values, retold here.

About 1,100 (0.33%) of roughly 330,000 compounds were called active. The sample as a whole holds a higher share of actives than the screen did. Unmarked numbers belong to inactive results.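 Rule for the calls: active = inhibition above about 40% at 20 µM (limit read from the data); inactive = the rest.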

The target of this experiment is Apelin receptor (Homo sapiens) (UniProt P35414). The experiment in a line: blockade of apelin-induced APJ beta-arrestin recruitment – CHO-K1 cells, beta-arrestin complementation, luminescence, primary screen (AID 2521).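 Note: cells challenged with 10 nM apelin-13 agonist together with compound; plate controls were apelin-13 plus DMSO wells for no effect and DMSO wells lacking apelin-13 for full effect.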 The conditions noted are these: at 20 µM, hits give high values.
Sequence of Apelin receptor (Homo sapiens) (P35414 whole entry, looked up): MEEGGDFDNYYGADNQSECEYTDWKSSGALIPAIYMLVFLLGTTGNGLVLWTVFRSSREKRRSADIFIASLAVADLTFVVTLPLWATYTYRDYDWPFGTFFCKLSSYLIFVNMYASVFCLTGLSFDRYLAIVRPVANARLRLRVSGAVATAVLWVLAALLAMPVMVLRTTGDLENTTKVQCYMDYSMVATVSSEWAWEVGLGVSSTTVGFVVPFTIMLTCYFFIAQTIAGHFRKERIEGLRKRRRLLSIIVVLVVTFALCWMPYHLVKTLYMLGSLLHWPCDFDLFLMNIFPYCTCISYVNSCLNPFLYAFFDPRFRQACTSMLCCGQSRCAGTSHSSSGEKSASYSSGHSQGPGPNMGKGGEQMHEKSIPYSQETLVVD
With `S=C(NNC(=S)NC1CC2CCC1C2)NC1CC2C=CC1C2` (centres undefined), the inhibition is 40.2% (active).
Regarding `O=C1/C(=C/c2coc3ccc(O)cc3c2=O)SC(=S)N1c1ccccc1`, the inhibition is 29.3%.
For `CC(=O)Nc1ccc(NC(=O)c2sc3nc4c(c(-c5ccc(C)cc5)c3c2N)CCC4)cc1`, the inhibition was 41.5% (active).
In the case of `COc1cccc2sc(Nc3nc(C)c(C(C)=O)s3)nc12`, the inhibition is 60.9% (active).
For `O=C(NC(=S)Nc1ccc(Cl)c(C(=O)O)c1)c1cncc(Br)c1`, the inhibition is 35.2%.
As for `COC(=O)c1ccc(NCC(=O)N2CCCCCC2)cc1`, the inhibition was -5.46%.
In the case of `CSCCC(NC(=O)COc1ccccc1)C(=O)OCCOc1ccc(F)cc1` (centres undefined) it was 4.85%.
On to `Cc1cc(/C=N/NC(=O)CC2(C)OCCO2)c(C)n1-c1ccc(Cl)c(Cl)c1`, for which the inhibition was -22.8%.
In the case of `O=C(O)C1CCCN(CCC=C(c2ccccc2)c2ccccc2)C1` (centres undefined) it was 6.7%.
Then `O=C(NCCCc1ccccc1)C1CCC(=O)N(CCc2ccc(Cl)cc2)C1` (centres undefined), with 4.1%; and `CN(CC(=O)NCc1cccnc1)S(=O)(=O)c1cc(Cl)ccc1Cl`, with -3.77%; and `CCNC(=S)N(CCN(CC)CC)Cc1cc2cc3c(cc2[nH]c1=O)OCO3`, with 12.3%.
Then `COc1cc(Nc2nc3ccc(Cl)cc3n3cnnc23)cc(OC)c1OC`, with -3.66%; and `O=C(CSc1cccc2cccnc12)N/N=C/c1cccnc1`, with 41.8% (active).
`COc1ccc(N2CCN(C(=O)CNS(=O)(=O)c3ccc(C)c(C)c3)CC2)cc1`: the inhibition was 3.43%.
As for `CCO[C@H]1OC(C(=O)O)=C[C@@H](C2CCCCC2)[C@@H]1CCCO`, the inhibition was -6.59%.
In the case of `COc1cccc(CC2(CO)CCN(Cc3cnc(-c4cccc(C)c4)nc3)CC2)c1` it was -17.4%.
Consider `O=C1C(Cc2ccc(O)cc2)NC(=S)N1Cc1ccccc1` (centres undefined), for which the inhibition is 7.09%.
As for `COc1cc(/C=C(\C#N)c2nc3c(s2)CC(C)CC3)ccc1O` (centres undefined), the inhibition is 40.9% (active).
On to `CC(=O)Nc1ccc(NC(=O)CSC2=NS(=O)(=O)c3ccccc3N2)cc1`, for which the inhibition is 17.4%.
In the case of `O=C(CCl)NNc1cccc(Cl)n1` it was 47.2% (active); in that of `O=C(O)CC1S/C(=N\N=C/c2ccccc2O)N(c2ccc(O)cc2)C1=O` (centres undefined), -8.74%; in that of `CSCCC(NC(=O)COc1ccccc1)C(=O)OCCOc1ccc(Br)cc1` (centres undefined), 0.665%.
Then `O=S(=O)(c1ccc(NC(=S)NN=C(C2CC2)C2CC2)cc1)N1CCOCC1`, with -24.4%; and `CN(CC(=O)Nc1ccc(F)c(F)c1F)C(=O)C1CC(=O)N(C2CCCC2)C1` (centres undefined), with 19.9%; and `Cc1cc(Cl)nc(NC(=O)Nc2cccc(Cl)c2)n1`, with 12.4%.
Then `Cc1ccc(N=Cc2c(O)n(-c3nccs3)c(=O)c3ccccc23)c(C)c1`, with -0.923%; and `CSCCC(NC(=O)COc1ccccc1)C(=O)OCC(=O)c1cc2ccccc2o1` (centres undefined), with 56.3% (active).
Regarding `NC(=O)NC(=O)C(OC(=O)CCNS(=O)(=O)c1ccccc1)c1ccccc1` (centres undefined), the inhibition is 12.8%.
In the case of `O=C(CN(C(=O)CNC(=O)c1cccs1)c1cccc(F)c1)NC1CCCCC1` it was 15.9%.
Then `COc1ccc(/C=N/N=C2/C(=O)Nc3ccccc32)cc1O`, with -11.9%.
On to `NS(=O)(=O)c1ccc(CCNS(=O)(=O)c2cccc3cccnc23)cc1`, for which the inhibition is -8.92%.
On to `CC(=O)N1c2ccc(S(=O)(=O)N3CCC(C(=O)NCc4ccc(F)cc4)CC3)cc2CC1C` (centres undefined), for which the inhibition is 7.14%.
As for `CCOC(=O)c1cnc2nc(SCc3ccccc3Cl)[nH]n2c1=O`, the inhibition is -11.5%.
Then `O=[N+]([O-])C(=c1ccc2c(c1)N1C3=C(CCCC3)CC3CCCCC31N=2)[N+](=O)[O-]` (centres undefined), with -3.42%; and `Cc1ccc(SC(C)C(=O)NCc2ccc(F)cc2)cc1` (centres undefined), with 16.8%; and `CN(C)S(=O)(=O)c1cccc(NC(=S)N/N=C/C(=O)c2ccccc2)c1`, with 41.5% (active).
With `Cc1cc(CNCc2c(C(=O)N(C)Cc3ccccc3)nc3ccccn23)nn1C`, the inhibition was 12.9%.
Consider `O=C(Nc1ccc([N+](=O)[O-])cc1)C1(c2ccccc2)CCOCC1`, for which the inhibition is 4.46%.
Then `CC(C)C(=O)N1CC(=O)Nc2ccc(F)cc2C1c1ccc(F)cc1` (centres undefined), with 5.88%; and `O=C(CN1CCN(c2ccc(Cl)cc2)CC1)c1ccccc1`, with -15.1%.
As for `COc1ccc(OC(C)C(=O)Nc2cccnc2)cc1` (centres undefined), the inhibition was 15.8%.
Then `COc1ccc(-n2nc(C(=O)NCC(=O)N3CCC(C(N)=O)CC3)c3ccccc3c2=O)cc1OC`, with -0.314%; and `CCOC(=O)C(CCOc1cccc(CC)c1)C(=O)OCC`, with 0.162%.
As to `C[C@H](NC(=O)c1nc[nH]c1C(=O)NCC(=O)OC(C)(C)C)C(=O)OCc1ccccc1`, the inhibition was -0.246%.
In the case of `COc1cccc(CNC(=O)C(=O)NCCC2CCCCN2S(=O)(=O)c2ccc(C)cc2)c1` (centres undefined) it was -56.9%; in that of `CCOc1ccc(S(=O)(=O)Nc2ccc(S(=O)(=O)Nc3cc(OC)ccc3OC)cc2)cc1`, 15.7%.
Take `CN(C(=O)COC(=O)Cn1cnc2c1c(=O)n(C)c(=O)n2C)C1(C#N)CCCCC1`: the inhibition was -8.66%.
`O=C(c1ccccc1Cl)N(Cc1ccccc1F)N1C(=O)CCCC1=O`: the inhibition was -12.8%.
In the case of `COc1ccc(CCNC(=S)NC(=O)/C=C/c2ccc(C)cc2)cc1OC` it was -38%; in that of `CCOc1cccc2c1OC1(CCCCC1)N1N=C(c3cccnc3)CC21` (centres undefined), -4.03%; in that of `COc1ccc(CCNC(=O)C2CCCN(S(=O)(=O)c3ccc(OC)cc3)C2)cc1` (centres undefined), 12.2%.
In the case of `CC(=O)C1=C(O)C(=O)N(c2ccc(S(N)(=O)=O)cc2)C1c1ccccc1F` (centres undefined) it was 59% (active).
For `C=C(C)C(=O)O[C@H]1C/C(C)=C\C(=O)/C=C(\C)[C@H](O)[C@@H]2OC(=O)C(=C)[C@@H]21`, the inhibition is 13.2%.
Then `COc1ccc(-c2csc(NC(=O)COC(=O)Cc3ccc(Cl)cc3Cl)n2)cc1`, with 4.6%; and `CC(=O)/C(=N\Nc1ccc(Cl)cc1Cl)Sc1cccc2cccnc12`, with 50.3% (active).
Then `O=C(CSc1nnnn1C1CCCC1)N1CCCCC1`, with -7.07%; and `COc1ccc(C(=O)C[n+]2ccc(N)c(C)c2C)cc1`, with 4.36%.
As to `Cc1cnc(NC(=O)c2ccccn2)s1`, the inhibition is 9.6%.
